# Assay outcomes deposited in PubChem BioAssay by The Scripps Research Institute Molecular Screening Center.
# PAFAH2 inh = PAFAH2 (human) inhibition; actives 0.99% (n = 340,000); inhibition, % at 3.39 µM; Q99487; recombinant PAFAH2, FP-rhodamine activity probe, fluorescence polarization;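 active = inhibition above the mean over all tested compounds plus 3 SD, cut at about 30% in these data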;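 also: inhibitors block probe labeling of enzyme so polarization drops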
# PME-1 primary = PME-1 (human) inhibition; inhibition, % at 5.9 µM; actives 0.53% (n = 320,000); Q9Y570; recombinant PME-1, FP-Rh probe fluorescence polarization; AID 2130;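 active = inhibition above the campaign mean of all compounds plus 3 SD, cut at about 26% in these data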;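 also: competitive labeling of PME-1 active site by serine hydrolase directed probe; inhibitors block probe labeling so polarization falls and inhibition rises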
# pPAFAH FP inh = inhibitors of human plasma PAF acetylhydrolase (pPAFAH) | recombinant pPAFAH, FP-rhodamine probe fluorescence polarization | inhibition, % at 3.39 µM | actives 1.5% (n = 330,000) | AID 463082;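 active = inhibition above the mean inhibition across the screen plus 3 SD, cut at about 25% in these data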;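 also: inhibitors block binding of the rhodamine activity-based probe so polarization drops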
# PAFAH1B3 inh = blocks human PAF acetylhydrolase 1B catalytic subunit 3 | Q15102 | recombinant PAFAH1B3, FP-rhodamine probe, fluorescence polarization | inhibition, % at 3.39 µM | actives 0.28% (n = 340,000) | AID 492972;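 active = inhibition above the screen-wide average of all tested compounds plus 3 SD, cut at about 25% in these data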
# Fam108B inh = Fam108B inhibition, counter-screen for RBBP9 inhibitors; inhibition, % at 9.51 µM; actives 0.33% (n = 300,000); recombinant Fam108B, FP-Rh probe fluorescence polarization;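 active = inhibition above the screen mean inhibition plus 3 SD, computed separately per campaign, cut at about 18% in these data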;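 also: inhibitors lower polarization as less probe binds the enzyme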
# PAFAH1B2 FP inh = inhibitors of human PAFAH1B2; AID 492953; P68402; inhibition, % at 3.39 µM; actives 1.2% (n = 340,000); recombinant PAFAH1B2, FP-rhodamine activity probe, fluorescence polarization;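 active = inhibition above the mean of all tested compounds plus 3 SD, cut at about 24% in these data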
# Target sequence (P68402 whole entry, looked up): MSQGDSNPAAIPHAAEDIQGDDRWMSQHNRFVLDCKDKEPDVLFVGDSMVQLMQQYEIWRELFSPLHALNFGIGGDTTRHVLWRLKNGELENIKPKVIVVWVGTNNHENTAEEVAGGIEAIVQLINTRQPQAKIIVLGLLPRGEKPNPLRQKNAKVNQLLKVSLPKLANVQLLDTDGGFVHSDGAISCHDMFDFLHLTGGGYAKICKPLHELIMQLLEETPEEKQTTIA
# PAFAH2 confirm = confirmation of human PAFAH2 inhibitors | shares compounds with PAFAH2 inh | recombinant PAFAH2, FP-rhodamine activity probe, fluorescence polarization | inhibition, % at 3.39 µM | actives 65% (n = 2,300) | AID 493030;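 active = mean inhibition over three repeats above a set limit taken from the earlier primary screen, cut at about 30% in these data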;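 also: inhibitor blocks binding of rhodamine activity probe so polarization falls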
# Hits are given with their value; i = inactive; nt = not tested or not shown. In the library only some 2.8% were active in any assay of this set; here they are far more common.
SMILES,PAFAH2 inh,PME-1 primary,pPAFAH FP inh,PAFAH1B3 inh,Fam108B inh,PAFAH1B2 FP inh,PAFAH2 confirm
Cc1ccc(C(=O)O/N=C(/c2nonc2N)N(C)C)cc1,51,i,i,i,i,i,41
O=C(c1ccc(Oc2ccc([N+](=O)[O-])cc2Cl)cc1)N1CCCC1,40.4,i,i,i,i,i,30.0
O=C(NC(=S)NNC(=O)c1ccccc1O)c1ccccc1,31.3,i,i,i,i,i,i
O=C(COC(=O)/C=C/c1cccc(Br)c1)NCCc1ccccc1,i,i,i,i,i,i,nt
O=C(COC(=O)c1cccs1)Nc1ccccc1[N+](=O)[O-],75,i,i,i,i,i,68
COc1ccc(C(=O)OCC(=O)NC2CCCCCC2)cc1OC,93,i,i,i,nt,i,83
O=C(COC(=O)/C=C/c1ccc(C(F)(F)F)cc1)NCCC1=CCCCC1,i,i,i,i,i,i,nt
CCN(CC)S(=O)(=O)c1ccc(/C=C/C(=O)OCC(=O)NCc2ccc3c(c2)OCO3)cc1,47.9,i,i,i,i,i,30.1
CC(C)CNC(=O)COC(=O)c1ccccc1SCC(=O)NCC(C)C,44.4,i,i,i,i,i,32.0
COc1cccc(/C=C/C(=O)OCC(=O)NCCC2=CCCCC2)c1,46.5,i,i,i,i,i,31.3
COc1cccc(OC)c1C(=O)OCC(=O)NCC(C)C,i,i,i,i,i,i,nt
COc1ccc(NS(=O)(=O)c2cccc(C(=O)N3CCN(Cc4cc(OC)ccc4OC)CC3)c2)cc1,i,i,i,i,i,i,nt
CC(NC(=O)COC(=O)c1c[nH]c2ccccc12)c1ccccc1 (configuration not stated),55,nt,i,i,nt,i,52
O=C(COC(=O)c1ccc2c(c1)OCCO2)Nc1cccc(S(=O)(=O)N2CCOCC2)c1,64.8,i,i,i,i,i,56.3
CC1(C)NC(=O)N(CCCOc2ccc(Br)cc2Cl)C1=O,i,i,i,i,i,i,nt
O=C(c1ccccc1NS(=O)(=O)c1ccc(F)cc1)N1CCCCC1,i,i,i,i,i,i,nt
O=C1CC(c2ccco2)CC(O)=C1C=Nc1cc(Cl)ccc1Cl (configuration not stated),i,i,i,i,i,i,nt
Cc1ccc(C(=O)OCC(=O)NC2CC2)s1,70,nt,i,i,nt,i,55
O=C(O)[C@@H]1CC(O)CN1C(=O)CCc1c[nH]c2ccccc12 (some centres not stated),i,nt,nt,i,nt,i,nt
C=CCOC1=CS(=O)(=O)N(Cc2ccc(Br)cc2)c2ccc(Br)cc21,i,nt,i,i,nt,i,nt
CCOc1ccccc1NS(=O)(=O)c1ccc2c(c1)N(C)CCO2,i,i,i,i,i,i,nt
COc1ccc(Br)cc1CN(C)CC(=O)NCc1ccc(F)cc1,i,i,i,i,i,i,nt
Cc1c(C#N)c(N)nc2c3c(sc12)NC(=O)CC3c1ccc(Cl)cc1 (configuration not stated),i,i,i,i,i,i,nt
CC1CCCCC1NC(=O)COC(=O)/C=C/c1ccc2c(c1)OCO2 (configuration not stated),78.7,i,i,i,i,i,84.0
Nc1ccc(C(=O)OCC(=O)Nc2cccc(S(=O)(=O)NC3=NCCCCC3)c2)cc1[N+](=O)[O-],53.9,nt,i,i,nt,i,59.5
SMILES,PAFAH2 inh,PME-1 primary,pPAFAH FP inh,PAFAH1B3 inh,Fam108B inh,PAFAH1B2 FP inh,PAFAH2 confirm
Cc1ccn(C(=O)c2ccc(NC(=O)C3CCCCC3)cc2)n1,33.1,i,i,i,i,i,45.5
COc1ccc(NC2CC(=O)N(c3cccc(C)c3)C2=O)cc1 (configuration not stated),47,i,i,i,i,i,i
Cc1ccc(CNC(=O)CCn2cc(-c3ccc(C)cc3)nc2-c2ccncc2)cc1,i,i,i,i,i,i,nt
O=C(COC(=O)C12CC3CC(CC(C3)C1)C2)Nc1ccccc1F,39.6,i,i,i,i,i,i
CCOc1ccc(N2CC(C(=O)NCC(=O)Nc3ccc(F)c(F)c3F)CC2=O)cc1 (configuration not stated),i,i,i,i,nt,i,nt
COc1cccc(-c2c(-c3cc(OC)cc(OC)c3)n(C)c3ccc(-c4cnc(N5CCOCC5)nc4)cc23)c1,i,nt,i,i,nt,i,nt
